# Source: PubChem (several laboratories)
# MEKK2mut PB1 HTS: MEK5 binding signal on mutant MEKK2 PB1, primary screen, biochemical, multiplex bead flow cytometry, Alexa488-MEK5 | 290,000 compounds, 0.35% hits | AID 1530, 2009 | percent response, % at 10 µM | Alexa488-MEK5 binding to MEKK2 mutant; in the data active = percent response above about 24%, passing the limit was not always enough
# dFosB act-1: activators of delta FosB homodimer, primary screen, biochemical, fluorescence polarization, TAMRA-CDK5 oligo, single point; Protein FosB (Mus musculus), P13346; purified delta FosB; percent of positive-control signal above neutral wells; activation, % at 25 µM; 340,000 compounds, 0.99% hits; AID 493131, 2011;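 active = mean activation above about 17%, with every replicate also reaching it, limit read from the data, passing the limit was not always enough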
# Target sequence (P13346 whole entry, looked up): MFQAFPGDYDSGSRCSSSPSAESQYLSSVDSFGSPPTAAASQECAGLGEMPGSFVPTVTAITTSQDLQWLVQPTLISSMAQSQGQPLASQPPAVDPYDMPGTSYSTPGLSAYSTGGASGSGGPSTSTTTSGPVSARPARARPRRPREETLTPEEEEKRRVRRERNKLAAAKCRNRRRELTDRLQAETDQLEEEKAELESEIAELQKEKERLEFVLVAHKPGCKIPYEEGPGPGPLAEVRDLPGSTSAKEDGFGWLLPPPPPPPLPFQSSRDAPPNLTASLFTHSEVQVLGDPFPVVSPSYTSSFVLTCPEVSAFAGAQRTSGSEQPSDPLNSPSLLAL
# MEKK3 PB1 HTS: modulators of MEKK3-MEK5 PB1 binding, primary screen, biochemical, wildtype MEKK3, multiplex bead flow cytometry, Alexa488-MEK5; 290,000 compounds, 1.4% hits; Mitogen-activated protein kinase kinase kinase 3 (Homo sapiens), Q99759; bead-based flow cytometry, Alexa488-MEK5 binding to MEKK3; actives lie on both sides; 0 = blocked by unlabeled MEK5, 100 = vehicle; binding response (% of control), % at 10 µM; AID 1529, 2009;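 active = binding response more than 3 SD above or below the average of its plate-row segment, actives on both sides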;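 also: Alexa488 bead fluorescence after subtracting the streptavidin-only scavenger bead signal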
# MEKK2 WT-MEK5: modulators of MEK5 binding to wildtype MEKK2, primary screen, biochemical, multiplex bead flow cytometry, Alexa488-MEK5 | Alexa488-MEK5 binding to MEKK2 WT; actives lie on both sides | binding response (% of control), % at 10 µM | 290,000 compounds, 1.1% hits; in the data active = binding response below about 67% or above about 130%
# DNA FID counter: compounds displacing fluorescent DNA intercalator, primary screen, artefact control for HCV NS3 helicase inhibitor project, biochemical, FID fluorescence; DNA fluorescent intercalator displacement; inhibition, % at 7.9 µM; 290,000 compounds, 0.17% hits; AID 1845, 2009; in the data active = inhibition above about 37%;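 also: 0% = vehicle and 100% = reference compound; higher means more ethidium bromide displaced from hairpin DNA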
# MEKK2wt confirm: modulators of MEK5 binding to wildtype MEKK2, confirmation, biochemical, single concentration, multiplex bead flow cytometry; Alexa488-MEK5 binding to MEKK2 WT; actives lie on both sides; binding response (% of control), % at 10 µM; shares compounds with MEKK3 PB1 HTS; 5,900 compounds, 2.4% hits; AID 1892, 2009; in the data active = binding response below about 16% or above about 210%; inactive = in between
# MEKK2mut-MEK5: mutant MEKK2 PB1-MEK5 binding signal retest – biochemical, single concentration, multiplex bead flow cytometry, confirmation; shares compounds with MEKK3 PB1 HTS; Alexa488-MEK5 binding to MEKK2 mutant; percent response, % at 10 µM; 5,900 compounds, 2% hits; in the data active = percent response mostly above about 71%, no sharp cut-off; inactive = mostly below about 38%;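 also: higher means compound restores mutant binding toward wildtype level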
# MEKK3-MEK5 inh: MEKK3 wild-type PB1 binding to MEK5, inhibitors, confirmation, biochemical, bead multiplex flow cytometry, single concentration, wildtype; shares compounds with MEKK3 PB1 HTS; Alexa488-MEK5 binding to MEKK3; active compounds read low; binding response (% of control), % at 10 µM; 5,900 compounds, 1.8% hits; AID 1894, 2009;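 active = binding response below 72% of control, or above a set upper limit, though filed actives all read lower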;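 also: 100% = DMSO only wells and 0% = binding blocked by excess unlabeled MEK5; lower values mean stronger disruption of MEK5 binding to MEKK3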
# dFosB act-2: activators of mouse delta FosB DNA binding, confirmation, biochemical, fluorescence polarization, TAMRA-CDK5 oligo, cherry-picked samples | shares compounds with dFosB act-1 | purified delta FosB; normalised: neutral wells 0, positive control 100 | activation, % at 24.9 µM | 2,400 tested, under 10 active | AID 588690, 2011;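 active = highest replicate activation at or above 34% and every replicate reaching that threshold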;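 also: higher polarization means more probe DNA bound by delta FosB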
# Numbers without * were called inactive; / = not tested or not shown. The list is not random: actives were taken first. Their share in the collection is about 2.9%.
SMILES,MEKK2mut PB1 HTS,dFosB act-1,MEKK3 PB1 HTS,MEKK2 WT-MEK5,DNA FID counter,dFosB act-2,others
Cc1ccc(Nc2nc(N)nc(CSc3nc4ccccc4s3)n2)cc1,/,53*,/,/,-18,0,
COc1ccc(-n2c(=S)[nH]c3cc(C(=O)Nc4ccc(OC)c(OC)c4)ccc3c2=O)cc1,-1,127*,140*,103,-6,1,MEKK2wt confirm=94;MEKK2mut-MEK5=-4;MEKK3-MEK5 inh=100
CC(C)(C)c1ccc(/C=C/C(=O)c2ccc(NC3=NCCCS3)cc2)cc1,32,31*,109,139*,10,-2,MEKK2wt confirm=149;MEKK2mut-MEK5=21;MEKK3-MEK5 inh=105
COc1ccccc1C(=O)N/C(=C\c1ccccc1)C(=O)NCc1ccco1,2,-3,100,95,-24,/,
CCOC(=O)Cc1cc(=O)n2[nH]cc(-c3cccc(Br)c3)c2n1,-2,-5,98,95,-18,/,
COCc1nnc(NC(=O)CCc2ccc(OC)cc2)s1,1,-4,102,107,-6,/,
O=C(CCN1C(=O)/C(=C/c2ccccc2)SC1=S)NCCc1ccc(O)cc1,1,-2,98,96,-22,/,
COc1ccc(C(=O)NCCNc2nc3cc(C)c(C)cc3cc2C)cc1,9,25*,108,117,25,4,
O=C(COc1ccc2ccccc2c1)NC1=NCCS1,6,54*,103,108,2,7,
O=[N+]([O-])c1cc2c(cc1/C=N/Nc1nc(Nc3ccccc3)nc(N3CCCCC3)n1)OCO2,-1,38*,103,98,-5,0,
Cc1oc(-c2cccc(Cl)c2)nc1CN1CCC(C(=O)NC2CC2)CC1,1,-5,102,99,-1,/,
CCNC(=S)N1CCN(c2nc(-c3ccc(F)cc3)cs2)CC1,3,-7,111,110,-12,/,
Cc1ccc(CNC(=O)c2nnn(CC(=O)Nc3cccc(C)c3C)c2N)cc1,1,66*,101,101,-12,-1,
COC(=O)COc1ccc2oc(=O)cc(-c3cc4cccc(OC)c4o3)c2c1,-7,52*,95,91,-3,1,
Cc1ccc(-n2nc3c(N4CCC(C(=O)N5CCN(C)CC5)CC4)nnc(C)c3c2C)cc1,-13,-4,99,101,29,/,
Cc1cc(-c2cc(C(=O)Nc3ccccc3)on2)nc(NC2CCCC2)n1,5,/,104,106,/,/,
O=C(CN(Cc1ccc(Cl)cc1)C(=O)CN1C(=O)COc2ccccc21)NC1CCCC1,-1,29*,100,99,-30,8,
CCOc1ccc(C(=O)/C=C/Nc2ccc(S(=O)(=O)N=C(N)N)cc2)cc1,0,34*,119,97,-8,6,
Cc1ccc(N2CC(=O)Nc3c(oc4nc(-c5ccccc5)cc(C)c34)C2=O)cc1,8,24*,102,101,-11,1,
Cc1nc2cc(N3CCOCC3)c(NC(=O)C3CC3)cc2c(=O)n1Cc1ccccc1,/,-3,/,/,-21,/,
CC(C)c1ccc(CNc2c([N+](=O)[O-])c(=O)oc3ccccc23)cc1,/,-3,/,/,1,/,
CCOC(=O)c1c(CSc2ccc(C)cc2)oc2ccc(O)cc12,-1,-7,92,96,-12,/,
O=C(N/N=C/c1cccc([N+](=O)[O-])c1)c1cc(-c2ccc3c4c(cccc24)CC3)n[nH]1,-2,3,99,102,3,/,
C[N+](C)(C)CC(=O)N/N=C/c1c2ccccc2cc2ccccc12,2,31*,100,101,28,1,
CC(C)(CNC(=O)c1cccc(F)c1)CNC(=O)c1cccc(F)c1,/,-20,/,/,/,/,
SMILES,MEKK2mut PB1 HTS,dFosB act-1,MEKK3 PB1 HTS,MEKK2 WT-MEK5,DNA FID counter,dFosB act-2,others
Cc1c(NC(=O)C(C)Sc2nc(N)cc(=O)[nH]2)c(=O)n(-c2ccccc2)n1C (configuration not stated),/,-10,/,/,/,/,
CC(C)(C)OC(=O)[C@H](Cc1ccccc1)NC(=O)c1nc[nH]c1C(=O)N1CCNCC1,/,-6,/,/,/,/,
Cn1cccc1C(=O)NC(=O)COC(=O)CNC(=O)c1ccc(Cl)cc1Cl,-5,-3,97,94,-6,/,
COc1cccc2cc(-c3cc(=O)oc4ccc(OCC(C)=O)cc34)oc12,-3,-9,103,100,-10,/,
COc1ccc(CCn2c(SCC(=O)Nc3cc(C)on3)nc3ccsc3c2=O)cc1OC,/,23*,/,/,-2,4,
O=c1c(Cc2ccccc2)c(O)ccn1Cc1ccc2c(c1)OCO2,-2,37*,101,99,-5,6,
CCc1nnc(NC(=O)CSc2ccc(-c3nc4ccccc4[nH]3)cn2)s1,-2,48*,94,94,-7,5,
Cc1ccccc1OCc1nnc(SCC(=O)Nc2ccc3nc(SCC(=O)Nc4ccccc4)sc3c2)n1C,-3,20*,87,90,-2,2,
COCCN(C(=O)CSc1nncn1-c1ccccc1)c1c(N)n(Cc2ccccc2)c(=O)[nH]c1=O,-1,1,101,99,-16,/,
Cc1cc(C)c2sc(N(CCN(C)C)C(=O)c3ccc4ccccc4c3)nc2c1,13,39*,98,128,15,6,
O=C(NCCc1ccc(Cl)cc1)C1CCC(CNc2nc(=S)[nH]c3ccccc23)CC1 (configuration not stated),-11,72*,104,99,0,6,
Nn1c(SCC(=O)Nc2ccc3c(c2)OCO3)nnc1-c1ccc(Cl)cc1,3,64*,102,101,2,2,
CCOc1ccc(CNC(=O)Cn2c(=O)c3cccn3c3ccccc32)cc1,1,41*,100,97,-31,-1,
O=C(Nc1cccnc1)c1cccc(-c2cc3ccccc3oc2=O)c1,-13,46*,86,84,0,2,
CCOc1cc(/C=N/NC(=O)Cc2ccc(C(F)(F)F)cc2[N+](=O)[O-])ccc1O,-2,-14,97,102,-3,/,
